PubChem BioAssay AID1069 (NMMLSC, 2008)

test: LNCaP granularity increase inducers, single-point recheck – cell-based, side scatter shift, flow cytometry, confirmation (AID 1069); details: LNCaP differentiation, 4 d, side scatter shift, at 10 µM, stronger effect = higher value;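 note: LNCaP human prostate cancer cells in low-serum medium with charcoal-stripped FBS; percent of cells with raised granularity gated so DMSO controls show 10%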

SMILES	side scatter shift [%]
CSc1nc2ccc(Nc3nc(N4CCOCC4)nc(N4CCOCC4)n3)cc2s1	5.1
CS(=O)(=O)c1nc(-c2cccs2)cc(C(F)(F)F)n1	15.6
Cc1ccccc1-c1nc(CN2CCC(C(=O)NCCCN3CC(C)CC(C)C3)CC2)c(C)o1 (centres undefined)	78.4
O=C1CCCc2c1cc(C(=O)NC1CCSC1=O)c(=O)n2-c1ccccc1 (centres undefined)	4.8
